Measurements from the supplement of paper PMC10849652.
About 8,800 targets were measured; listed, in parts, are those with a hit and a random draw of the rest. About 0.5% of all pairs of compound and target were hits.

Experiments:
Experiment in all cases: log2 fold change, soluble protein after heating vs DMSO (PISA); higher = thermal stabilisation; K562 lysate, 10 uM; active = over 0.2 and 3.5 SD of the protein, either way, in both replicates (recomputed)
[1] = compound: C1=CC=C(C=C1)[C@H](COC2=CC3=C(C=C2)NC(=O)N3)NC(=O)C4=CC=CN(C4=O)CC5=CC(=C(C=C5)F)F
Procedure, shortened: (§1)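 Following dounce homogenisation of K562 pellets in PBS pH 7.4 with 1 mM MgCl2, crude extract at 1 mg/mL protein was incubated for 30 min with 10 μM compound. Aliquots were then heated for 3 min over 48°C-58°C and pooled, NP-40 was added to 0.5% at 4°C, and soluble protein was recovered as the supernatant at 21,000xg for 90 min. Channel-sum-equalised TMTpro 16plex LC-MS/MS quantified this protein. Each value, from duplicates, is a log-two fold change in thermal stability relative to solvent controls.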

[2] = compound: CC1=C(SC2=C1C(=N[C@H](C3=NN=C(N32)C)CC(=O)N)C4=CC=C(C=C4)Cl)C
Procedure, shortened: as §1

[3] = compound: CC1=C2C(=CC=C1)N=C(N(C2=O)C3=CC=CC=C3C)CN4C=NC5=C(N=CN=C54)N
Procedure, shortened: as §1

[4] = compound: Cc1sc2c(c1C)C(c1ccc(Cl)cc1)=N[C@@H](CC(=O)OC(C)(C)C)c1nnc(C)n1-2
Procedure, shortened: as §1

[5] = compound: c1ccc([C@@H]2C[C@H]2NC2CCNCC2)cc1
Procedure, shortened: as §1

Measured: log2 fold change

CBFA2T3 (UniProt O75081)
UniProt O75081, sequence (O75081 whole entry, looked up): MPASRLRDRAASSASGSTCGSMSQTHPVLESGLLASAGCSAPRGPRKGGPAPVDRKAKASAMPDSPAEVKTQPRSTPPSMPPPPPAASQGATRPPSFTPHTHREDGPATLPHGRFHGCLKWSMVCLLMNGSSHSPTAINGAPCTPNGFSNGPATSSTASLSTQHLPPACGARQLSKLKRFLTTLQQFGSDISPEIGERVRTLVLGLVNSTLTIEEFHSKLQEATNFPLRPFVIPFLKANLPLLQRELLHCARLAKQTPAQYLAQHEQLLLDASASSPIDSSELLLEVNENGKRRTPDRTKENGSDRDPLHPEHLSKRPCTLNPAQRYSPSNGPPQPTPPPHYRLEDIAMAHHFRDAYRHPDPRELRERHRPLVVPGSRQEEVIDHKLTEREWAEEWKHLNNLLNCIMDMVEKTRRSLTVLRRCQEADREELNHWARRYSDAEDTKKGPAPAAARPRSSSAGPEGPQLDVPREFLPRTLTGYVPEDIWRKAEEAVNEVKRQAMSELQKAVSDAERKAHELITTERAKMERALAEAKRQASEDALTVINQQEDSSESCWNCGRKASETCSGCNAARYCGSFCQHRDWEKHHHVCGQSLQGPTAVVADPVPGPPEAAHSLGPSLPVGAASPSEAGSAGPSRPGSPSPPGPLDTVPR
inactive: [1] -0.029 | [2] -0.01 | [3] 0.058 | [4] 0.009 | [5] 0.019

CHD3 isoform 3 (UniProt Q12873)
UniProt Q12873, sequence (Q12873 whole entry, looked up): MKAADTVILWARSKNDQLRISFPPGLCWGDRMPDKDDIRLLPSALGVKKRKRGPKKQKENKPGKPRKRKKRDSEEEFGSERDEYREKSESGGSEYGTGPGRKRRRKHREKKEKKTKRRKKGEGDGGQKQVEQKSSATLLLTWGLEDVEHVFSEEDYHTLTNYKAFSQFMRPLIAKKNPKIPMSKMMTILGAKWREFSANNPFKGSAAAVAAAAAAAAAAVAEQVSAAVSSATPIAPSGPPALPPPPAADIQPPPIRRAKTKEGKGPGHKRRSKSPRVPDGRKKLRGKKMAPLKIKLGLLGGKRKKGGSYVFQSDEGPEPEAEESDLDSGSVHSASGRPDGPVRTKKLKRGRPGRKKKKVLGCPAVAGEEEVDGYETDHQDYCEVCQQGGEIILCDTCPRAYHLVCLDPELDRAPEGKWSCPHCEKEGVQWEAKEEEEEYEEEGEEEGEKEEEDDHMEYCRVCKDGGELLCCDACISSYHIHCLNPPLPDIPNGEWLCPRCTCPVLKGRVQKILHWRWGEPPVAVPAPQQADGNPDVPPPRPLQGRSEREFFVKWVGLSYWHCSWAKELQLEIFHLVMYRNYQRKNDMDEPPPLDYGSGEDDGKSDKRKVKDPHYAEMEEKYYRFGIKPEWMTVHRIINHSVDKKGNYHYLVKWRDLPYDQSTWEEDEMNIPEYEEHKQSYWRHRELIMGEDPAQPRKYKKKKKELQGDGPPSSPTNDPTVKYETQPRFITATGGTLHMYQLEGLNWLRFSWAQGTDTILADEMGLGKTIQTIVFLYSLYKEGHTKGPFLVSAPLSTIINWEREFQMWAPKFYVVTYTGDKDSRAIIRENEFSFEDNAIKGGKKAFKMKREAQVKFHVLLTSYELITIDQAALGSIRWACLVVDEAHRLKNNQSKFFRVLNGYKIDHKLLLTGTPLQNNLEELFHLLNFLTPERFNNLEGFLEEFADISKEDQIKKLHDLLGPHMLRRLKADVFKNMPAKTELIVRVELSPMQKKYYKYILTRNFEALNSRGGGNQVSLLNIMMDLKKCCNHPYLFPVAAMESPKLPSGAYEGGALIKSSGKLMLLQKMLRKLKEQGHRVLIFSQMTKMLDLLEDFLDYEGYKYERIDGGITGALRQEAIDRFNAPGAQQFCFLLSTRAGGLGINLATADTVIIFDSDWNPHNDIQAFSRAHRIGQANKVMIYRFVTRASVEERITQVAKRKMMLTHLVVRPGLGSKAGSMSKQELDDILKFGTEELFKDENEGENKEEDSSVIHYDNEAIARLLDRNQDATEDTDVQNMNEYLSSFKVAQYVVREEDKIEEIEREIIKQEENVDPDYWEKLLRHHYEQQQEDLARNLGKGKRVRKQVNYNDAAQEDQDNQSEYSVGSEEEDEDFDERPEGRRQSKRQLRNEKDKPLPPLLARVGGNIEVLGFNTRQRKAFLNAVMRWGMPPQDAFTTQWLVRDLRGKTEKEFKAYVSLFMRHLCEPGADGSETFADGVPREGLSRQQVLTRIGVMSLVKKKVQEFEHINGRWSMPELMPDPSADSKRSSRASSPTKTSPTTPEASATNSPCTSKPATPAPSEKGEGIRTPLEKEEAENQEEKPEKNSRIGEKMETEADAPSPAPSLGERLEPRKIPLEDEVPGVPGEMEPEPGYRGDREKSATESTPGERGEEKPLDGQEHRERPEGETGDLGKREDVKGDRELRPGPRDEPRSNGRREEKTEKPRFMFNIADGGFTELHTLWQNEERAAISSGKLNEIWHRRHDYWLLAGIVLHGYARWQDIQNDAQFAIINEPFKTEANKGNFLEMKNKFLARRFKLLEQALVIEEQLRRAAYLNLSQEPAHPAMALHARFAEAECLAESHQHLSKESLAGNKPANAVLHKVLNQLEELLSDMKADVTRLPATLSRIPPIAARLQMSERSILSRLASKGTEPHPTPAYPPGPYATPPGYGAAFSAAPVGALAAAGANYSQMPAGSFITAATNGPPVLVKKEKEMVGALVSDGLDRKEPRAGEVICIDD
inactive: [1] -0.009 | [2] 0.027 | [3] 0.024 | [4] 0.035 | [5] 0.038

BCL2L12 (UniProt Q9HB09)
UniProt Q9HB09, sequence (Q9HB09 whole entry, looked up): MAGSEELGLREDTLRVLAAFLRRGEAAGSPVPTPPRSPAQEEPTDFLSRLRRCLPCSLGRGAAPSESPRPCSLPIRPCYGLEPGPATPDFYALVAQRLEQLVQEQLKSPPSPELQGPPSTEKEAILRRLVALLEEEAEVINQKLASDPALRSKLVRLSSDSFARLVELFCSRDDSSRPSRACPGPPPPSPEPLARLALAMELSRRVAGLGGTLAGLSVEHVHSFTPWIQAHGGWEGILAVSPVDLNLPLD
inactive: [1] 0.162 | [2] 0.119 | [3] 0.035 | [4] -0.011 | [5] -0.044

CEP152 (UniProt O94986)
inactive: [1] 0.024 | [2] -0.236 | [3] 0.01 | [4] 0.008 | [5] -0.028

CCNB1 (UniProt P14635)
UniProt P14635, sequence (P14635 whole entry, looked up): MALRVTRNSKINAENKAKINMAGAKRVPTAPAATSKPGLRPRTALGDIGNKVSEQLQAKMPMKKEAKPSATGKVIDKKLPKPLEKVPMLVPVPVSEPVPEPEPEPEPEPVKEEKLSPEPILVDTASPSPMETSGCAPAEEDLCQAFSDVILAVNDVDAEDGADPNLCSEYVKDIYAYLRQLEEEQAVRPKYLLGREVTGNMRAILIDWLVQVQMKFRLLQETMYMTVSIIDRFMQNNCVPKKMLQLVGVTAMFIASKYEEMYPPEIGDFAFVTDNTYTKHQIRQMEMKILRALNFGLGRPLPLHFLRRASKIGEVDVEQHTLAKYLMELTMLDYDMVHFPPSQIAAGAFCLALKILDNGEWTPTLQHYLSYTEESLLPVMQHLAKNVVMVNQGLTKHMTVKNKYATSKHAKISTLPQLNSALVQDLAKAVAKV
inactive: [1] -0.019 | [2] 0.063 | [3] 0.038 | [4] -0.032 | [5] 0.036

CALM2 (UniProt P0DP24)
inactive: [1] -0.07 | [2] -0.177 | [3] 0.009 | [4] -0.088 | [5] -0.001

CCDC186 (UniProt Q7Z3E2)
UniProt Q7Z3E2, sequence (Q7Z3E2 whole entry, looked up): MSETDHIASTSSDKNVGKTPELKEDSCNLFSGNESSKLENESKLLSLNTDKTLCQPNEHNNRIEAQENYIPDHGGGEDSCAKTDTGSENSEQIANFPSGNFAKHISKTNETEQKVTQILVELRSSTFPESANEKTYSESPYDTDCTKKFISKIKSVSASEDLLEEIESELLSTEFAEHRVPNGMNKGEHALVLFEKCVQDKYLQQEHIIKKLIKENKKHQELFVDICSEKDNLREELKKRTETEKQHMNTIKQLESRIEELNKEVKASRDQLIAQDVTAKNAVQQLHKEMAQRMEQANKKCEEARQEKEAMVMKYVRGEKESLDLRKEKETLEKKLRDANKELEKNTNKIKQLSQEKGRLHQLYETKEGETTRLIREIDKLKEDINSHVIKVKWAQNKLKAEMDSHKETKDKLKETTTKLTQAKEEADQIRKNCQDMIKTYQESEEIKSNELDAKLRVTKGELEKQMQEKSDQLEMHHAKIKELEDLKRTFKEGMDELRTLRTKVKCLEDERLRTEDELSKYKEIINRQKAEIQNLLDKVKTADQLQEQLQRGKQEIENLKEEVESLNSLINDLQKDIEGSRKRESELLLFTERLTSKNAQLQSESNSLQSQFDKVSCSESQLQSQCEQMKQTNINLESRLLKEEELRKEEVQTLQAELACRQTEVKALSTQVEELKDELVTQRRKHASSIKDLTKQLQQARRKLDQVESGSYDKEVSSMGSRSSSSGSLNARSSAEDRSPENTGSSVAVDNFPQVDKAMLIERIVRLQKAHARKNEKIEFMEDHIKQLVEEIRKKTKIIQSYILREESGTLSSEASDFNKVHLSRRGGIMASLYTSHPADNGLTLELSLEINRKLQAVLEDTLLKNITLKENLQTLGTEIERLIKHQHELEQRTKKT
inactive: [1] 0.031 | [2] 0.085 | [3] 0.055 | [4] -0.016 | [5] 0.105

ATXN2 (UniProt F8WB05)
inactive: [1] -0.17 | [2] 0.212 | [3] 0.146 | [4] 0.004 | [5] 0.022

CDKN1B (UniProt P46527)
UniProt P46527, sequence (P46527 whole entry, looked up): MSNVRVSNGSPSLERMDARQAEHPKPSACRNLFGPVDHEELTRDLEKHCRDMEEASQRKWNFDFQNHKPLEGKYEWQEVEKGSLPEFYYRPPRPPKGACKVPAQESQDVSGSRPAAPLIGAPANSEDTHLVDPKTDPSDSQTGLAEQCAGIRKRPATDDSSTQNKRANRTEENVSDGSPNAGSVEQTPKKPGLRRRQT
inactive: [1] 0.059 | [2] -0.038 | [3] 0.146 | [4] 0.101 | [5] 0.02
